Screening results as filed in PubChem BioAssay.
Shiga toxin inh: Shiga toxin inhibition; Vero cells, Shiga toxin protein synthesis inhibition reporter; inhibition, % at 38.7 µM; 290,000 compounds, 9.2% hits; in the data active means inhibition mostly above about 28%, no sharp cut-off; inactive means mostly below about 43%; further: 0% is about no effect
Pf growth 48h: P. falciparum growth inhibition at 48 hours (one generation). P. falciparum luciferase growth in erythrocytes, 48 h. Potency, µM (doses to about 28.7 µM), for the others: top-dose activity change, negative = inhibition, most hits filed as inhibitors. 310,000 compounds, 5.9% hits. AID 504832; further: potency means the concentration at half of the fitted maximal effect; on the % scale 0 is the no-effect control and ±100 the full control effect
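Here the parasites carry a stable luciferase gene and grow inside erythrocytes in Albumax-based RPMI medium with compound for one erythrocytic cycle. Activity is scored as loss of luminescent signal.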
Pf growth 96h: P. falciparum growth inhibition at 96 hour, primary screen for plastid delayed-death inhibitors. P. falciparum luciferase reporter growth, 96 h. 320,000 compounds, 6.9% hits. Potency, µM (top dose mostly 28.7 µM), inactives show top-dose activity change, negative = inhibition, hits mostly inhibitors; further: potency means the concentration at half of the fitted maximal effect; on the % scale 0 is the no-effect control and ±100 the full control effect
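P. falciparum expressing integrated firefly luciferase, in erythrocytes at 2% hematocrit, 0.05% parasitemia, incubated with compounds 96 h at 37 C, 5% CO2. Growth inhibition read as loss of luminescence; two-generation exposure targets delayed-death apicoplast inhibitors.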
CHX counter: affects cycloheximide protein synthesis inhibition readout, counter-screen. cell reporter, cycloheximide protein synthesis inhibition counterscreen. max response, %. 300,000 compounds, 12% hits. AID 2314; in the data active means max response mostly above about 13%, no sharp cut-off; inactive means mostly below about 14%; further: read at 38.3 µM for the half of the compounds with a filed dose; 0% is about no effect
An asterisk follows results filed as active; i = inactive; u = inconclusive; x = no result given; + = active, no number; ! = a repeat was not active; [ ] = dose if it differs, or a comment. This is a sample that favours compounds with a hit; in the whole collection about 21% have one here. Unless noted, the call rests on the fitted dose curve; in most records, active means well fitted inhibition curve with a large enough effect; inconclusive means small, poorly fitted or top-dose-only effect, or another doubt; inactive means no such curve, though single readings can be large or run the other way.

SMILES | Shiga toxin inh | Pf growth 48h | Pf growth 96h | CHX counter
CN1CCc2cccc3c2[C@@H]1Cc1ccc(O)c(O)c1-3 | -5 | 2.6µM* | 2.6µM* | 2
CC1=NN(C(=O)c2ccc(C)o2)C(O)(c2ccccc2)C1 (stereo not drawn) | + | 6% | 56% | 30*
Cc1cc(C(=O)Nc2cc(C(C)(C)C)on2)c(C)o1 | 48 | 123% | 104% | 39*
O=C(O)c1ccc2c(c1)N(Cc1ccccc1)C(=O)c1ccccc1S2 | 13 | 3% | 13% | 1
Clc1cccc(/C=N/N2CCN(Cc3ccccc3)CC2)c1 | 51 | 46% | -15% | 21*
C[C@@]12CC(=O)NC1N(C(=O)c1cccc(C(F)(F)F)c1)C(c1ccccc1O)C2 (stereo partly drawn) | -5 | -9% | x | -4
N#C/C(=C\c1c[nH]c2ccccc12)C(=O)NC1CCCC1 | 42* | 12% | u | 22*
Cc1cc2c(c(=O)n1Cc1ccccc1)C1O[C@](c3ccsc3)(Cc3cc(C#N)ccc31)O2 | i | 1.7µM* | 22%[5.75 µM] | -1
COc1ccc(NC(=O)c2cc(C3CC3)nc3c2cnn3C(C)C)cc1OC | x | u | 15µM* | x
CSC(=NC#N)N1CCN(c2ccc(Cl)cc2)CC1 | 47* | 9% | 31% | 28*
COc1ccccc1NC(=O)C(C)OC(=O)CCC1CCCCC1 (stereo not drawn) | -6 | u | 0% | -2
COc1cc(OC)cc(C(=O)OCC(=O)NC(c2ccccc2)c2ccccc2)c1 | x | -11% | 5% | x
NC(=O)c1cnn(C2CCS(=O)(=O)C2)c1 (stereo not drawn) | 29 | -14% | u | 11
O=C(NNc1ccc([N+](=O)[O-])cc1)c1ccccc1Cl | 5 | 35% | 0% | 6
O=C(COC(=O)c1ccccc1Cc1ccccc1)Nc1ccc(SC(F)F)cc1 | 129* | u | u | 54*
COc1ccc(CNC(=O)C2CCN(c3nc(-c4ccccc4)nc4c3CCC4)CC2)cc1 | 9 | 1.9µM* | u | -1
CCOC(=O)C1CCCN(C(=O)c2cc3c(C)nc4ccccc4c3o2)C1 (stereo not drawn) | -4 | u | u | -2
O=C(CC(c1ccccc1)c1cc(Cl)ccc1O)NCCCN1CCOCC1 (stereo not drawn) | -4 | u | -13% | -1
c1ccc(-c2csc(-c3cccnc3)n2)cc1 | 89* | -9% | 24% | 28*
COc1ccc(C2C(O)C(c3c[nH]c4ccccc34)=NN2C(=O)CCl)cc1 (stereo not drawn) | -6 | 2.9µM* | u | 8
O=C(NNc1nc2cc3c(cc2s1)OCCO3)c1ccccc1 | 146* | 140% | 235% | 36*
O=C(O)CC(Cc1ccc(Cl)cc1)C(=O)Nc1cc(Cl)ccc1Cl (stereo not drawn) | x | -15% | 0% | 4
Cc1ccsc1-c1ccnc(-n2cccc2)n1 | 52* | 67% | 11% | 22*
CCc1nnc(NC(=O)CSc2nncc(=O)n2N)s1 | -9 | u | -12% | -3
O=C(Cc1ccccc1)N/N=C/c1ccccc1F | 58* | 43% | -10% | -2
SMILES | Shiga toxin inh | Pf growth 48h | Pf growth 96h | CHX counter
CCOC(=O)c1cnc(-n2nc(C)cc2C)nc1Nc1cccc(C(=O)O)c1 | 61 | 0% | u | 5
CC(C)C(=O)Nc1ccc(C(=O)Nc2nnc(C(C)C)s2)cc1 | 44* | 47% | 0% | 31
CC(C)CNS(=O)(=O)c1ccccc1C(=O)N1CCCCC1 | 2 | 0% | 87% | -1
CCc1ccc2[nH]c3nc(SCc4nnc(-c5ccc(C)cc5)o4)nnc3c2c1 | 13 | 7% | u | -4
CCO[C@@H]1OC(C(=O)N2CCN(Cc3ccc4c(c3)OCO4)CC2)=C[C@H](C2CC2)[C@H]1CCCO | 5 | u | 3.3µM* | 1
CCc1ccc(NC(=O)C(=O)NCC2CCCO2)cc1 (stereo not drawn) | 101* | 423% | -10% | 46*
CC(=O)Nc1ccc(OCC(O)CN2C(C)CCCC2C)cc1 (stereo not drawn) | -3 | 22% | 52% | 20*
COC(=O)c1cc(S(=O)(=O)N2CCCCC2)c[nH]1 | -7 | -6% | u | 4
O=C(c1nc(-c2ccccc2)n(-c2ccccc2)n1)N1CCN(S(=O)(=O)c2ccccc2)CC1 | -14 | 9.3µM* | x | 1
S=c1[nH]nc(-c2ccc(Br)cc2)n1Cc1ccco1 | 0 | 2% | u | -3
O=C(CSC1=NS(=O)(=O)c2ccccc2N1)NCc1ccc(F)cc1 | x | 5% | 26% | x
CC(CC=O)CCCC(C)(C)O (stereo not drawn) | x | 1% | -6% | x
O=C(NN1C(=O)/C(=C/c2ccc(O)c(O)c2)SC1=S)c1ccccc1 | -9 | -24% | 10µM* | -3
CC(C)NC(=O)C1CCN(c2ccc(S(=O)(=O)N3CCOCC3)cc2Cl)CC1 | -5 | -21% | u | -5
CCNC(=S)N1CCN(c2nc(-c3ccc(F)cc3)cs2)CC1 | 21 | -11% | 8% | 9.7*
CCc1ccc(OCCCCN(C)Cc2ccccc2)cc1 | x | -2% | 13µM* | -2
CC1CCc2sc(C(=O)N3CCC(C(N)=O)CC3)cc2C1 (stereo not drawn) | x | 277% | 363% | x
Cc1ccc2c(c1)cc1c(=O)n(CC(=O)NCCN3CCCC3)nc(C)n12 | 1 | 24% | 9.3µM* | 2
COC(=O)n1c(=S)oc2cc(Cl)ccc21 | -16 | 3% | x | -2
CCc1nnc(NC(=O)CSc2nnc3c(n2)[nH]c2ccccc23)s1 | 25 | 33% | u | -5
CCn1c(SCC(=O)NC2CC2)nnc1-c1cccc(OC)c1 | -7 | -16% | 89% | -1
CC1(C)Oc2ccc3ccc(=O)oc3c2/C(=C/Nc2ccc(O)cc2)C1=O | -2 | u | -14% | -4
O=c1c2c3c(sc2nc2n1CCCC2)CCCC3 | 42* | 28% | -96% | 19*
Cc1ccc(C)c(CN2C(=O)C3CCCN3c3ccc(S(=O)(=O)N4CCOCC4)cc32)c1 (stereo not drawn) | -2 | 1µM* | u | 6
O=C(NCc1ccco1)c1cc2c(s1)CCCCC2 | 115* | 30% | x | 57*
SMILES | Shiga toxin inh | Pf growth 48h | Pf growth 96h | CHX counter
COc1ccc(-c2ccc(-c3nnc(-c4ccncc4)o3)cc2)cc1 | -5 | x | u | -3
CN(c1cccc(NC(=O)CN(c2cccc(Cl)c2)S(=O)(=O)c2ccc(Cl)cc2)c1)S(C)(=O)=O | -15 | u | 1% | -1
Fc1cc(Br)ccc1COc1ccc(-c2nnco2)cc1 | 93* | 84% | 83% | 36*
CCCCNc1nc2cccnc2s1 | 62* | 56% | 41% | 22*
Cc1nn(CC(=O)N/N=C/c2ccc3c(c2)OCO3)c(C)c1Br | -4 | -9% | 0% | -2
CCOCCOc1cccc(C(=O)NC(C)c2ccc3ccccc3c2)c1 (stereo not drawn) | -5 | -12% | u | -2
O=C(Nc1nc2ccccc2[nH]1)c1ccc(F)cc1 | 21 | -76% | 1.5µM* | 20*
Cc1ccc(C)c(-c2csc(-c3c(N)c(C(=O)c4ccc5c(c4)OCO5)n4ccccc34)n2)c1 | 17 | x | x | 13
Nc1nc(CSCc2ccccc2)nc(N2CCOCC2)n1 | 46* | 85% | x | 46*
Cc1nc(CN(C)C(=O)c2cc(COc3ccc4ncccc4c3)on2)cs1 | 19 | -18% | -23% | 11
CC(C)[C@@H](C(=O)N1CCN(C(=O)OC(C)(C)C)CC1)n1cc(CCO)nn1 | -8 | 4% | 7% | -1
